Laboratory results as given in PubChem BioAssay AID493168 (National Center for Advancing Translational Sciences (NCATS), 2011).
Inconclusive results are not listed. A number with no mark means an inactive call. The source made the active and inactive calls. Calls follow the shape of the dose curve; as a rule, active = well fitted inhibition curve with a large enough effect; inconclusive = small, poorly fitted or top-dose-only effect, or effect the other way; inactive = flat fitted curve, though single readings scatter.

What follows are compounds tested against Ubiquitin carboxyl-terminal hydrolase 2 (Homo sapiens) (UniProt O75604) (assay: Confirmation Assay for Inhibitors of Ubiquitin-specific Protease USP2a Using CHOP2 as the Reporter). Details: USP2 core, Ub-CHOP2 coupled reporter fluorescence; series mostly up to 38.3 µM; activity change, negative = inhibition: at the top concentration.
Method in brief: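 Ub-CHOP2 cleavage coupled to reporter activation was read by fluorescence after 60 min at RT, with 25 nM final Ub-CHOP2 and substrate. Enzyme (10 nM final USP2 core) first sat 30 min with compound; data were normalized to NEM and fitted to concentration-response curves.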
Also: nearly all actives have a fitted effect of over 55% in size.
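For activity change, negative = inhibition in this document: plate controls were DMSO wells for no effect and full inhibition by NEM control for full effect.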
Potency is read from the fitted curve at half-maximal effect.

Chain of Ubiquitin carboxyl-terminal hydrolase 2 (Homo sapiens) (O75604 whole entry, looked up): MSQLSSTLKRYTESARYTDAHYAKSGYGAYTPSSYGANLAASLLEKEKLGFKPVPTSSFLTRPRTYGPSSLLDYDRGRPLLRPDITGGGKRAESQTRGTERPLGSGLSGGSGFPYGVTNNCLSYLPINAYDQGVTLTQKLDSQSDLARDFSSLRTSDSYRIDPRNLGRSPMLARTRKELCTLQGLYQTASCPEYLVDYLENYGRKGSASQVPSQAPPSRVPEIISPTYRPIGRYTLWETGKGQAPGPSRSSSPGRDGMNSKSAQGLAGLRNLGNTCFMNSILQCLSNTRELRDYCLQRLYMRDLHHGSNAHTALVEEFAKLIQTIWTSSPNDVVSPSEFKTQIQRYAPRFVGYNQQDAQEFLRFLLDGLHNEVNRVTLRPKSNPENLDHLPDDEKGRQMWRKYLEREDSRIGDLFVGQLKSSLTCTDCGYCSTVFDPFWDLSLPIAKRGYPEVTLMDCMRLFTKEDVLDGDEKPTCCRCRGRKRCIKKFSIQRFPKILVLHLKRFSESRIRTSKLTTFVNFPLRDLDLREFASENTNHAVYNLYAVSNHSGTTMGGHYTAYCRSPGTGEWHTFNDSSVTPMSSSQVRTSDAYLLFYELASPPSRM

Row | Compound | activity change, negative = inhibition | Potency
1 | CCn1c2ccccc2c2nc3ccccc3nc21 | 0.685% | 
2 | Cc1ccc(NC(=O)CSc2nnc(COc3ccc(C#N)cc3)n2-c2ccccc2)cc1C | 1.15% | 
3 | Cc1ccc(NC(=O)c2cc(-c3ccco3)nc3ccccc23)cc1S(=O)(=O)N1CCOCC1 |  | 11.7 µM (active)
4 | COc1ccc(NC(=O)C2CC(=O)OC2c2ccccc2)cc1 (stereo not given) | 1.9% | 
5 | Cc1ccc(N(CC(=O)Nc2ccc(S(=O)(=O)N3CCOCC3)cc2)S(C)(=O)=O)cc1C | -1.17% | 
6 | Cc1cc(N2CCC(C(=O)NC3CC3)CC2)nc(-c2ccccc2)n1 | 4.66% | 
7 | CCCn1c(C)cc(C)c(C#N)c1=O | 7.38% | 
8 | COc1cc(C(=O)OC2CCCCC2=O)cc(OC)c1C (stereo not given) |  | 11.7 µM (active)
9 | COCCn1c(SCC(=O)Nc2cc(C)on2)nnc1-c1ccccc1 | 1.16% | 
10 | Cc1ccccc1NC(=O)CSc1nnc(-c2ccco2)c(-c2ccco2)n1 | -11.5% | 
11 | O=C(CSc1nnc(SCc2ccccc2)s1)N/N=C/C=C/c1ccco1 |  | 13.1 µM (active)
12 | Nc1ccccc1S(=O)(=O)NC1=NCCCCC1 | 2.55% | 
13 | C=C(C)COc1ccc(-c2[nH]ncc2Oc2ccccc2OCC)c(O)c1 | 0.628% | 
14 | O=C1NC[C@@H](c2ccccc2)OC(=O)[C@@H](Cc2ccc(F)cc2)CC/C=C/C[C@@H]1CC(=O)N(CCO)Cc1ccccc1 | 1.12% | 
15 | Cc1ccc(C(=O)CSc2nnc(CNc3nc(-c4ccccc4)cs3)n2C)cc1 | -6.56% | 
16 | CCC/C(O)=C1\C(=O)CC(C)(C)CC1=Nc1ccc(OC)cc1OC | -6.51% | 
17 | CCOc1ccc2nc(NC(=O)Nc3ccccc3)sc2c1 | -2.42% | 
18 | O=C1COc2ccc(C(=O)COC(=O)/C=C/c3ccc(Br)o3)cc2N1 |  | 9.27 µM (active)
19 | COc1ccc(NC(=O)CSc2ncccc2C(=O)OC(C)C)cc1OC | 1.81% | 
20 | O=C(Nc1nnc(-c2cccs2)o1)c1cccc(Oc2ccccc2)c1 | -18.2% | 

Row | Compound | activity change, negative = inhibition | Potency
21 | O=C(NN1C(=O)/C(=C/C=C/c2ccco2)SC1=S)c1ccncc1 |  | 13.1 µM (active)
22 | COc1ccccc1N1C(=O)CC(N2CCc3ccccc32)C1=O (stereo not given) | 0.0977% | 
23 | C=CC[C@@H](CC(=O)N(CCO)Cc1ccccc1)C(=O)NCCOC(=O)[C@H](CC=C)CC(=O)OC(C)(C)C | -0.238% | 
24 | FC(F)(F)c1cnc2c(c1)Nc1ccccc1S2 | 0.666% | 
25 | CCCc1cc(=O)oc2cc(C)c(CN3CCCC3)c(O)c12 | -1.5% | 
26 | Cc1ccc(-c2ccc(CCC(=O)O)n2NC(=O)c2cccs2)cc1 | -2.31% | 
27 | CCc1cc(C(=O)N=Nc2c(O)[nH]c3ccc([N+](=O)[O-])cc23)c2ccccc2n1 |  | 14.7 µM (active)
28 | CCn1nc(C(=O)N[C@@H](CCSC)c2nc3ccccc3[nH]2)c2ccccc2c1=O | -1.26% | 
29 | O=C(Nc1ccc2nc(-c3ccco3)c(-c3ccco3)nc2c1)N1CCN(c2ccccn2)CC1 |  | 16.5 µM (active)
30 | CCOc1ccccc1N(CC(=O)NC(C)(C)C)C(=O)c1ccc(CN2CCOCC2)o1 | -4.17% | 
31 | O=C1/C(=C/C=C/c2ccco2)SC(=S)N1NS(=O)(=O)c1ccccc1 |  | 8.26 µM (active)
32 | CCC1=[N+](CC(=O)c2ccc(Br)cc2)CCn2c(C)ccc21 | 3.43% | 
33 | Cc1cc(C(=O)OCC(=O)c2cccc([N+](=O)[O-])c2)c2cccc(C)c2n1 | -9.73% | 
34 | O=C(O)c1cccc(S(=O)(=O)NNc2ccccc2C(F)(F)F)c1 | 1.51% | 
35 | COc1ccc(C(=O)Nc2ccc(N3CCCC3)cc2)cc1OC | 1.15% | 
36 | CC(C)CC(c1nnnn1CC1CCCO1)N1CCN(c2nc3ccccc3s2)CC1 (stereo not given) | -1.59% | 
37 | Cc1ccc(NC(=O)c2onc(C)c2Cl)cc1 | -4.53% | 
38 | CCOC(=O)C1CCCN(CC(=O)Nc2c(C(=O)OC)[nH]c3ccc(C)cc23)C1 (stereo not given) | -1.36% | 
39 | Cc1cc2c(c(=O)n1CC1CCCO1)C(c1ccco1)C(C#N)=C(N)O2 (stereo not given) | 6.21% | 
40 | CSCC[C@H](NC(=O)C1CCN(S(=O)(=O)c2ccc(C)cc2)CC1)C(=O)NCc1ccco1 | -3.41% | 
